In PubChem BioAssay (NCI):
About 79,000 compounds went through this panel and 15% of them were active in at least one assay; those are over-represented in the sample as a whole. The source made the active and inactive calls. No stated cut-off is given here; in the data, active means growth inhibition above about 70%; inactive means the rest. *1 amine or outer side, *2 acyl side, *3 side chain or, on linkers, in order; H or OH if unused. Where a SMILES comes first, the peptide text is derived from it. Bridges are numbered along the chain shown (N, C = ends). Roman numbers before positions name the chains, in order. [ ]: non-standard residue; d: D form. Actinocin(9to1) = Cc1c2oc3c(C)ccc(C(=O)[*:1])c3nc-2c(C(=O)[*:2])c(N)c1=O; NMeF = CN[CH](Cc1ccccc1)C(=O)O; Sar = CNCC(=O)O

Tests used:
[1] = NCI Yeast Anticancer Drug Screen. Data for the rad50 strain (AID 155);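 further: 0% = growth of vehicle-only cultures of the same strain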; settings: S. cerevisiae rad50 strain growth inhibition; at 50.0 µM; active compounds read high
In short: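 Genetically altered yeast (DNA repair pathway); compound treatment; growth inhibition vs vehicle ctrl.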

[2] = NCI Yeast Anticancer Drug Screen. Data for the mec2-1 strain (AID 157); settings: S. cerevisiae mec2-1 strain, at 50.0 µM, active compounds read high
In short: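 mec2-1 yeast strain, carrying an alteration in DNA damage repair or cell cycle control, was exposed to compounds; growth inhibition was measured relative to vehicle-treated controls.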

[3] = NCI Yeast Anticancer Drug Screen. Data for the sgs1 mgt1 strain (AID 161);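 further: 0% = growth of cultures given vehicle only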; settings: S. cerevisiae sgs1 mgt1 strain, at 50.0 µM, active compounds read high
In short: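 Percent growth inhibition was derived by comparing compound-exposed mutant yeast with vehicle-exposed cultures. The strain carries alterations in DNA damage repair.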

[4] = NCI Yeast Anticancer Drug Screen. Data for the cln2 rad14 strain (AID 165);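 further: 0% = growth equal to vehicle treated cultures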; settings: S. cerevisiae cln2 rad14 strain, at 50.0 µM, active compounds read high
In short: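 Yeast carrying cln2 and rad14 alterations (cell cycle control and DNA damage repair) were exposed to compounds. Growth inhibition was measured against vehicle-treated controls.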

[5] = NCI Yeast Anticancer Drug Screen. Data for the bub3 strain (AID 167); settings: S. cerevisiae bub3 mutant strain, at 50.0 µM, active compounds read high
In short: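 Yeast carrying a defined mutation is treated with each compound, and growth is compared with that of vehicle-exposed cells to give inhibition.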

[6] = NCI Yeast Anticancer Drug Screen. Data for the mlh1 rad18 strain (AID 175); settings: S. cerevisiae mlh1 rad18 strain growth inhibition; at 50.0 µM; active compounds read high
In short: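 Growth inhibition of the yeast strain was measured after compound exposure and expressed relative to vehicle-treated controls. The strain carries defined defects in DNA damage repair.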

Measured: growth inhibition

C=C[C+](CCCC)C(=O)[O-]
inactive: [1] -20.2% | [2] -24.1% | [3] -11.1% | [4] -19.8% | [5] -12.8% | [6] -34.9%

COc1cc(C2=N/C(=C\c3cc(Br)cc(Br)c3O)C(=O)O2)cc(OC)c1OC
active: [1] 83.2% | [2] 94.5% | [3] 88.2% | [4] 98.7% | [5] 98.5% | [6] 92.3%

COC(=O)Cc1ccccc1C(c1ccccc1)c1ccccc1
inactive: [1] -1.85% | [2] -0.4% | [3] 9.7% | [4] 6.7% | [5] 13.8% | [6] -0.65%

CC(C)(C)C(=O)C(C#N)C(=O)C(C)(C)C
inactive: [1] 8.75% | [2] -19.9% | [3] -7.45% | [4] 16.1% | [5] -19.9% | [6] -14.2%

Nc1ncnc2nc(SC3OC(CO)C(O)C(O)C3O)[nH]c12 (stereo unspecified)
inactive: [1] 10.2% | [2] -9.65% | [3] 9.9% | [4] -9% | [5] 12.8% | [6] 2.85%

CC(=O)NC(C(=O)O)C(C)(C)S (stereo unspecified)
inactive: [1] -1.85% | [2] -48.9% | [3] -4.7% | [4] 26.8% | [5] -33.2% | [6] 8.95%

CCOC(=O)/C=C(/C)N
inactive: [1] -19.1% | [2] -7.25% | [3] -14.2% | [4] 8.45% | [5] 1.85% | [6] -0.75%

COc1cccc2c1CCC(=O)C2C (stereo unspecified)
inactive: [1] 35.1% | [2] -0.9% | [3] 14.3% | [4] -5.45% | [5] 13.6% | [6] 22.9%

C/C(=N\NC(=S)NCCCCNC(=S)N/N=C(\C)c1ccccn1)c1ccccc1
inactive: [1] -4.15% | [2] 36.1% | [3] 14.7% | [4] 3.65% | [5] 38.4% | [6] 13.9%

Cc1cccc2c(SCCCCCCSc3c4ccccc4nc4c(C)cccc34)c3ccccc3nc12
inactive: [1] -2.25% | [2] -8.1% | [3] -26.7% | [4] -21.5% | [5] -2.7% | [6] 7.05%

Nc1cccc(S(N)(=O)=O)c1
inactive: [1] 10.4% | [2] -5.65% | [3] -0.85% | [4] -40% | [5] 12.2% | [6] 1.4%

CC1CC(c2ccccc2)Nc2nc3ccccc3n21 (stereo unspecified)
inactive: [1] 5.65% | [2] 3.45% | [3] -4.7% | [4] 7.95% | [5] 5.65% | [6] -14.3%

C=CCOCn1cc(C)c(=O)[nH]c1=O
inactive: [1] 5.6% | [2] 17.4% | [3] 36.4% | [4] 5.5% | [5] 6.5% | [6] 17.4%

CCN(CC)CCCNc1ncnc2onc(C)c12
inactive: [1] 15.3% | [2] 15.2% | [3] 2.2% | [4] 6.15% | [5] 1.45% | [6] -9.3%

Cc1ccc2c(c1)CN(C)c1ccc(C)cc1CN2C
inactive: [1] 17.4% | [2] -11.8% | [3] 22.9% | [4] 21.8% | [5] 9.65% | [6] 31.1%

Cc1ncc(CSC(=N)N)n1Cc1ccccc1
inactive: [1] -33.6% | [2] -11.4% | [3] -6.55% | [4] -17.6% | [5] -11.1% | [6] -23.9%

Cn1c(=O)c2ccccc2c2cc(Br)ccc21
inactive: [1] 41.1% | [2] 6.05% | [3] 4.15% | [4] -14.8% | [5] 7.8% | [6] 20.6%

Cc1c2oc3c(C)ccc(C(=O)NC4C(=O)NC(C(C)C)C(=O)N5CCCC5C(=O)N(C)CC(=O)N(C)C(Cc5ccccc5)C(=O)OC4C)c3nc-2c(C(=O)NC2C(=O)NC(C(C)C)C(=O)N3CCCC3C(=O)N(C)CC(=O)N(C)C(Cc3ccccc3)C(=O)OC2C)c(N)c1=O (stereo unspecified) (I: TVP[Sar][NMeF] / II: TVP[Sar][NMeF]; ester I:1-I:C, II:1-II:C; linker I:N-II:N via Actinocin(9to1); configuration not given here)
inactive: [1] -0.6% | [2] 6.05% | [3] -12.7% | [4] 2.15% | [5] -23.6% | [6] -27.4%

C=CC(O)CCCC (stereo unspecified)
inactive: [1] 8.35% | [2] -32.6% | [3] 0.6% | [4] 6.25% | [5] -17.1% | [6] 18.1%

CC1OC(C)(c2ccccc2)OC1C (stereo unspecified)
inactive: [1] 18.1% | [2] 13.8% | [3] 27.1% | [4] -26.5% | [5] 32.7% | [6] 41.7%

CC(=O)Nc1ccc(S(=O)(=O)N/N=c2/sc3ccccc3n2C)cc1
inactive: [1] -11.3% | [2] -12.4% | [3] 16% | [4] 20.5% | [5] 13.8% | [6] -4%
